Experimental findings from PubChem BioAssay AID624040 (The Scripps Research Institute Molecular Screening Center, 2012) are described below.

Each structure is given as a SMILES string. The campaign covered roughly 360,000 compounds. About 2,100 (0.58%) were called active.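 How the source made its calls: active means inhibition above a per-plate cutoff, the mean of that plate's test compounds plus 3 SD (cut at about 27% in these data); inactive means the rest.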 The sample as a whole holds a higher share of actives than the screen did.

Chain of Muscarinic acetylcholine receptor M5 (Homo sapiens) (P08912 whole entry, looked up): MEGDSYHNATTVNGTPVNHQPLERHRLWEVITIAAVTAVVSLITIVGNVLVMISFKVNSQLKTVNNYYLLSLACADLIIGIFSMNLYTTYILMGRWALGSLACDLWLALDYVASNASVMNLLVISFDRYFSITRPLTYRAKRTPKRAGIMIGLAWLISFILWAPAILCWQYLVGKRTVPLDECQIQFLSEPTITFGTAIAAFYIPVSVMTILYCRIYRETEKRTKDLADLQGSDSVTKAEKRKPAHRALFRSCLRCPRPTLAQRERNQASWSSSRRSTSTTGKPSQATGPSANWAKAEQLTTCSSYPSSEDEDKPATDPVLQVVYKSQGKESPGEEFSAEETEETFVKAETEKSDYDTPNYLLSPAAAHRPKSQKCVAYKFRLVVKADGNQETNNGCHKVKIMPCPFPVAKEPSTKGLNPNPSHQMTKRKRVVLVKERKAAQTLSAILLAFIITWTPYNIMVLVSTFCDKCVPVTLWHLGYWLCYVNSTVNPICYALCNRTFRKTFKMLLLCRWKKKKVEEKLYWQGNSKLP

The assay addresses Muscarinic acetylcholine receptor M5 (Homo sapiens) (UniProt P08912). As to the kind of experiment: CHRM5 blockers of acetylcholine calcium response – CHO cells, Fluo-8 calcium fluorescence, primary screen (AID 624040).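 Further: 0% = acetylcholine EC80 with DMSO and 100% = DMSO without agonist.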 The following applies: CHO-hM5 cells, ACh EC80, at 3 µM, hits give high values.
As usually defined, the inhibition is the drop in the measured response relative to a control, in per cent. For `CC[N+]1(C)CCCC(OC(=O)C(O)(c2ccccc2)c2ccccc2)C1` (stereo not given), the inhibition is 98.3% (active).

Take `CCCC(C)n1[nH]c(=O)c2c1NC(=O)CSC2c1ccc(OC)c(OC)c1` (stereo not given): the inhibition is 7.43% (inactive).

`COc1ccc(C2C=C(C)Oc3c2c(=O)oc2ccccc32)cc1OC` (stereo not given): the inhibition was 2.6% (inactive).

Turning to `CC1CCCN1CCC(C(N)=O)(c1ccccc1)c1ccccc1` (stereo not given), the inhibition was 99.5% (active).

As for `O=C(Cc1ccccc1)N1CCN(C2CCCCCC2)CC1`, the inhibition was 0.09% (inactive).

Turning to `COC(=O)C[C@H]1CC[C@H]2NC[C@@H](O)COC[C@@H]2O1`, the inhibition is 7.66% (inactive).

Consider `CCn1cc(CN2CCCC(C(=O)c3cccc(C(F)(F)F)c3)C2)cn1` (stereo not given), for which the inhibition was 12.4% (inactive).

Turning to `CNC(=S)N/N=C1\C2CN3CCN(C2)CC1(c1ccccc1)C3`, the inhibition is 3.28% (inactive).

For `CC1C2Cn3c(nc4ccccc43)C1N(C)O2` (stereo not given), the inhibition was 0.97% (inactive).

Regarding `CCCCCCCCCCCCn1ccc(=N)cc1`, the inhibition was 33.9% (active).

For `CCCC[N+]1(C)C2CC(OC(=O)C(CO)c3ccccc3)CC1C1OC12` (stereo not given), the inhibition is 73.3% (active).

With `Cc1ncoc1C(=O)NCC1=C(c2cccc3ccccc23)C[C@@H]2CC[C@H]1N2Cc1ccco1`, the inhibition was -3.17% (inactive).

With `COc1ccc2c(c1O)-c1cccc3c1[C@@H](C2)N(C)CC3`, the inhibition was -4.83% (inactive).

In the case of `Oc1cc2c(cc1CN1CCN(c3ccccc3)CC1)OCO2`, the inhibition was 15.7% (inactive).

As to `O=c1c2ccccc2nc(/C=C/c2ccco2)n1-c1ccccc1O`, the inhibition is 3.76% (inactive).

Take `Cc1ccc(-c2nn(CCC#N)cc2C(=O)O)cc1C`: the inhibition was 1.31% (inactive).

As to `CCOC(=O)C1(c2ccccc2)CCN(CC(O)c2ccc(NC(C)=O)cc2)CC1` (stereo not given), the inhibition is 11.2% (inactive).

`Nc1ccc(C(=O)N/N=C2/CN3CCC2CC3)cc1`: the inhibition is 6.34% (inactive).

For the compound `COC1=CC=C2[C@H]3Cc4ccc(OC)c5c4[C@@]2(CCN3C)C1O5` (stereo not given in full), the inhibition is -5.74% (inactive).

With `CC1CCCCN1Cc1cccnc1` (stereo not given), the inhibition is 12.5% (inactive).
